This is an account of results in PubChem BioAssay (Tox21).

In test [1] the target is Thyrotropin-releasing hormone receptor (Homo sapiens) (UniProt P34981). The test can be described thus: qHTS assay to identify small molecule agonists of the thyrotropin-releasing hormone receptor (TRHR) signaling pathway (AID 1346891; calls by dose curve; further: series mostly up to about 58 µM). The gist of the method: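 HEK293 cells expressing TRHR plated 18 h at 37 C/5% CO2, calcium dye-loaded 2 h at 37 C, then compound added (agonist mode); kinetic calcium fluorescence read 3 min at 1 s intervals; 15 concentrations in triplicate.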
(In general: qHTS replaces the single test concentration by a dilution series.)

A short description of test [2]: Human pregnane X receptor (PXR) small molecule agonists, qHTS cell viability counter screen (AID 1346977). Further: nearly all actives have a fitted effect of over 50% in size. The gist of the method:
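PXR-Luc HepG2 cells (2,000/well, 5% charcoal-stripped FBS) preincubated 5 hr, then exposed to compounds 24 hr at 37 C. Viability read in the same wells by CellTiter-Fluor fluorescence, reagent added at 23 hr, 1 hr incubation.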

A short description of test [3]: Caspase-3/7 induction in HepG2 cells by small molecules, qHTS assay (AID 1346978). Further: nearly all actives have a fitted effect of over 15% in size. The gist of the method: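 Wild-type HepG2 cells (2,000/well) were settled 5 h at 37 C, 5% CO2, then exposed to compounds in DMSO for 17 h. Caspase-3/7 activity was read by luminescence 30 min after adding Caspase-Glo 3/7 reagent at room temperature.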
A short description of test [4]: Caspase-3/7 induction in CHO-K1 cells by small molecules, qHTS cell viability counter screen (AID 1346979). Further: nearly all actives have a fitted effect of over 35% in size. An outline of the steps:
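Wild-type CHO-K1 cells (1,500/well) treated with compound after 5 h plating; after 16 h at 37C, viability read as CellTiter-Fluor fluorescence following 1 h reagent incubation, in the same wells as the caspase read.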

The nature of test [5]: Caspase-3/7 induction in HepG2 cells by small molecules, qHTS cell viability counter screen (AID 1346981). Further: series mostly up to about 92 µM; nearly all actives have a fitted effect of over 30% in size. An outline of the steps:
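Treatment of HepG2 cells with DMSO-delivered compounds ran 16 hr at 37 C following a 5-hr pre-incubation of 2,000 cells/well. CellTiter-Fluor fluorescence, read after 1 hr, served as the viability measure in a qHTS format.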

The target in test [6] is Nuclear receptor subfamily 1 group I member 2 (Homo sapiens) (UniProt O75469). Description: Human pregnane X receptor (PXR) small molecule agonists, qHTS assay (AID 1346982). Further: nearly all actives have a fitted effect of over 35% in size. Further: potency means the concentration at half of the fitted maximal effect. An outline of the steps: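 Stable HepG2 line reporting PXR-mediated CYP3A4 expression via luciferase. Treatment: 24 hr with compounds in DMSO at 37 C. Detection: ONE-Glo luminescence.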
Test [7] has as its target Acetylcholinesterase (Homo sapiens) (UniProt P22303). Description: Acetylcholinesterase (AChE) small molecule antagonists: colormetric cell-based qHTS assay (AID 1347395; calls by dose curve; further: nearly all actives have a fitted effect of over 30% in size). The gist of the method: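 SH-SY5Y cells attached overnight, exposed to compound 30 min at 37 C, then given DTNB/acetylthiocholine; after 90 min at 37 C, colorimetric thiocholine read gives cellular AChE activity.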

The target is the same in test [8]. The test can be described thus: Acetylcholinesterase (AChE) small molecule antagonists: enzyme-based qHTS assay (AID 1347397; calls by dose curve; further: nearly all actives have a fitted effect of over 55% in size). The note with it: Potency: AChE enzyme activity inhibition. The gist of the method:
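Tox21 library chemicals are tested in qHTS format against recombinant human AChE. The enzyme, dispensed at 50 mU/mL, sits with compound for 30 min at room temperature. A DTNB–acetylthiocholine cocktail follows, and colour is read after 10 min.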

Test [9] has the same target. The test can be described thus: Acetylcholinesterase (AChE) small molecule antagonists: fluorescence cell-based qHTS assay (AID 1347398; calls by dose curve; further: nearly all actives have a fitted effect of over 50% in size). The note with it: Potency: AChE activity. An outline of the steps: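 Cellular AChE inhibition: SH-SY5Y cells treated with test chemical for 30 min at 37 C, then acetylthiocholine hydrolysis followed over 40 min at room temperature via thiocholine-reactive Thiolite Green fluorescence (490/520 nm).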

Test [10] has the same target. Description: Acetylcholinesterase (AChE) small molecule antagonists: enzyme-based qHTS assay with human liver microsomes (AID 1347399; calls by dose curve; further: nearly all actives have a fitted effect of over 60% in size). The note with it: Potency: qHTS inhibition. An outline of the steps:
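Recombinant human AChE (50 mU/mL in the enzyme mix) and human liver microsomes (0.25 mg/mL final) were preincubated with compound and NADPH (0.25 mg/mL final) for 30 min at 37 C. Acetylthiocholine/DTNB was then added; thiocholine was read colorimetrically after 10 min at room temperature.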

Test [11] has as its target Cytochrome P450 2D6 (Homo sapiens) (UniProt P10635). Description: Cytochrome P450 Family 2 Subfamily D Member 6 (CYP2D6) small molecule antagonists: luciferase reporter qHTS assay (AID 1671196). Further: series mostly up to about 120 µM; nearly all actives have a fitted effect of over 50% in size. An outline of the steps:
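Chemicals tested for interference with CYP2D6 activity; proluciferin substrate, NADPH regeneration, 1 h at room temperature, luminescent detection.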

The target of test [12] is Cytochrome P450 2C19 (Homo sapiens) (UniProt P33261). Description: Cytochrome P450 Family 2 Subfamily C Member 19 (CYP2C19) small molecule antagonists: luciferase reporter qHTS assay (AID 1671197). Further: nearly all actives have a fitted effect of over 65% in size. Further: potency means the concentration at half of the fitted maximal effect. An outline of the steps:
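Enzyme-substrate mix with proluciferin substrate (P450-Glo CYP2C19 system) preincubated with compounds 10 min at room temperature; NADPH regeneration solution added, 37C for 1 h; detection reagent stops reaction, luminescence read after 20 min. Ketoconazole positive control.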

The target of test [13] is Cytochrome P450 2C9 (Homo sapiens) (UniProt P11712). Description: Cytochrome P450 Family 2 Subfamily C Member 9 (CYP2C9) small molecule antagonists: luciferase reporter qHTS assay (AID 1671198). Further: nearly all actives have a fitted effect of over 50% in size. Further: potency means the concentration at half of the fitted maximal effect. An outline of the steps:
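CYP2C9 activity was measured with a P450-Glo proluciferin substrate. Enzyme–substrate mix was held with compound for 10 min at room temperature, then NADPH regeneration solution was added for 1 h at 37C. Luciferin product was read as luminescence.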
Background: Reporter assays use an easily measured gene product as a stand-in for the process of interest.

The target in test [14] is Cytochrome P450 1A2 (Homo sapiens) (UniProt P05177). Description: Cytochrome P450 Family 1 Subfamily A Member 2 (CYP1A2) small molecule antagonists: luciferase reporter qHTS assay (AID 1671199). Further: nearly all actives have a fitted effect of over 50% in size. Further: potency means the concentration at half of the fitted maximal effect. The gist of the method:
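Read-out is luminescence from luciferin detection reagent (20 min) proportional to CYP1A2 activity; compounds in DMSO preincubated 10 min with enzyme and proluciferin substrate, then NADPH regeneration solution, 1 h, room temperature.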

Test [15] deals with Voltage-gated inwardly rectifying potassium channel KCNH2 (Homo sapiens) (UniProt Q12809). The test can be described thus: Human Ether-a-go-go-Related Gene (hERG) channel small molecule antagonists: fluorescence cell-based qHTS assay (AID 1671200). An outline of the steps:
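hERG-U2OS cells plated overnight at 37 C, loaded with FluxOR II dye 1 h at RT in dark; after 10 min, thallium stimulus added. Fluorescence (480/540 nm) read kinetically for 2 min at 1 s intervals.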
On the technique in general: The hERG channel carries a current that helps repolarise heart muscle cells.

For test [16], the target named is Cytochrome P450 3A4 (Homo sapiens) (UniProt P08684). The test can be described thus: Cytochrome P450 Family 3 Subfamily A Member 4 (CYP3A4) small molecule antagonists: luciferase reporter qHTS assay (AID 1671201). Further: nearly all actives have a fitted effect of over 50% in size. Further: potency means the concentration at half of the fitted maximal effect. An outline of the steps:
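P450-Glo CYP3A4 luminescent assay: compounds preincubated 10 min at room temperature with enzyme and proluciferin substrate, NADPH regeneration added, 1 h room-temperature reaction, stopped with luciferin detection reagent; luminescence read after 20 min. Ketoconazole positive control.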

Test [17] deals with Nuclear receptor subfamily 1 group I member 2 (Rattus norvegicus) (UniProt Q9R1A7). Description: Rat pregnane X receptor (rPXR) activation by small molecules, qHTS assay (AID 1346983). Further: nearly all actives have a fitted effect of over 20% in size. The note with it: rPXR luciferase reporter cells, One-Glo luminescence, 24 h; max activation: stronger effect = higher value. An outline of the steps:
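Cell-based rPXR luciferase reporter assay, 2,000 cells per well, rested 5hr at 37 C before compound addition in DMSO, then 24 hr at 37 C. One-Glo reagent was added and luminescence read after 30 min at room temperature.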

The target in test [18] is Nuclear receptor subfamily 1 group I member 2 (Homo sapiens) (UniProt O75469). The test can be described thus: CYP3A4 induction through human pregnane X receptor (PXR) by small molecules, qHTS assay (AID 1346984). Further: nearly all actives have a fitted effect of over 40% in size. An outline of the steps: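 After 24 h at 37C with compound, DPX-2 cells (HepG2, co-transfected PXR response element and CYP3A4 promoter-luciferase) got 3uM final P450-Glo Luciferin-IPA for 3 h; One-Glo luminescence followed.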

For test [19] the target is unchanged. The test can be described thus: Human pregnane X receptor (PXR) activation by small molecules, qHTS assay (AID 1346985). Further: nearly all actives have a fitted effect of over 40% in size. The gist of the method:
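DPX-2 cells (HepG2 co-transfected with a PXR response element and a CYP3A4-promoter luciferase construct) were seeded at 2,000 per well, rested 5 hr at 37C, then exposed to DMSO-dissolved compounds for 24 hr. Activation was read as luciferase luminescence.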

Test [20] can be described thus: Caspase-3/7 induction in CHO-K1 cells by small molecules, qHTS assay (AID 1346980). Further: nearly all actives have a fitted effect of over 15% in size. The gist of the method:
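Wild-type cells were seeded at 1,500 per well and settled 5 hr at 37 C, 5% CO2, then exposed to DMSO-dissolved compounds for 17 hr. Caspase-Glo 3/7 reagent was added, and luminescence was read after 30min at room temperature.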

“And” between values parts separate entries of the source, which are not always exact repeats. Equal entries are not always repeated. Inconclusive results are not listed. Some compounds were tested as several samples or in several runs, with calls that do not always agree. The source made the active and inactive calls. Unless noted, the call rests on the fitted dose curve; in most records, active means well fitted curve in the direction sought with a large enough effect in the repeat runs; inconclusive means weak or mixed curves; inactive means no such curve, though single readings can be large; an effect the other way counts as inactive or inconclusive.
On the % scale 0 is the no-effect control and ±100 the full control effect.

Thyrotropin-releasing hormone receptor (Homo sapiens), sequence (P34981 whole entry, looked up): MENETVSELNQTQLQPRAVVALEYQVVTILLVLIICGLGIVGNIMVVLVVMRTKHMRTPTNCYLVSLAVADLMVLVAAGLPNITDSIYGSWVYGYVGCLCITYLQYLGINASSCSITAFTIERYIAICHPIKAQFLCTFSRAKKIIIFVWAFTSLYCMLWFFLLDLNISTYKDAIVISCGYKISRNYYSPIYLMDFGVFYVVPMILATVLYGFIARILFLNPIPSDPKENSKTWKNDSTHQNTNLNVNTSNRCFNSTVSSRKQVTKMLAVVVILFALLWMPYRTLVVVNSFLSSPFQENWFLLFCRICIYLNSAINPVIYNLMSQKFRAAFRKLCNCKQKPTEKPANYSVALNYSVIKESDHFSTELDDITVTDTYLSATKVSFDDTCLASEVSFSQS
Acetylcholinesterase (Homo sapiens), sequence (P22303 whole entry, looked up): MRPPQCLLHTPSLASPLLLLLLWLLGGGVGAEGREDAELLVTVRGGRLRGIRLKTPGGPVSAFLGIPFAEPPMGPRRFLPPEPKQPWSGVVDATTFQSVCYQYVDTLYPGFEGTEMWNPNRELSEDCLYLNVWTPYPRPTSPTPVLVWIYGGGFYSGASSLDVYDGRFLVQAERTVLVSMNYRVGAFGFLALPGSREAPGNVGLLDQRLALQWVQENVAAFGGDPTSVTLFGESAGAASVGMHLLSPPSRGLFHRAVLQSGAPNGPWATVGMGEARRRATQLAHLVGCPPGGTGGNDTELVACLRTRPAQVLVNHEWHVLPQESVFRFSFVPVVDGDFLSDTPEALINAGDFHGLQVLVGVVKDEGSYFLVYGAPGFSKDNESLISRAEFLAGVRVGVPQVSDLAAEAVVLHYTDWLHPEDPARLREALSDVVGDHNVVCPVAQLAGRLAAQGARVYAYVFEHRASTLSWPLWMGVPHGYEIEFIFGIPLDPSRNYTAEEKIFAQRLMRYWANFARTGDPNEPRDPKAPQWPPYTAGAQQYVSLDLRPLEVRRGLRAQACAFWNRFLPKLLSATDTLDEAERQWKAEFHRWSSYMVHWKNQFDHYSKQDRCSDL
Cytochrome P450 3A4 (Homo sapiens), sequence (P08684 whole entry, looked up): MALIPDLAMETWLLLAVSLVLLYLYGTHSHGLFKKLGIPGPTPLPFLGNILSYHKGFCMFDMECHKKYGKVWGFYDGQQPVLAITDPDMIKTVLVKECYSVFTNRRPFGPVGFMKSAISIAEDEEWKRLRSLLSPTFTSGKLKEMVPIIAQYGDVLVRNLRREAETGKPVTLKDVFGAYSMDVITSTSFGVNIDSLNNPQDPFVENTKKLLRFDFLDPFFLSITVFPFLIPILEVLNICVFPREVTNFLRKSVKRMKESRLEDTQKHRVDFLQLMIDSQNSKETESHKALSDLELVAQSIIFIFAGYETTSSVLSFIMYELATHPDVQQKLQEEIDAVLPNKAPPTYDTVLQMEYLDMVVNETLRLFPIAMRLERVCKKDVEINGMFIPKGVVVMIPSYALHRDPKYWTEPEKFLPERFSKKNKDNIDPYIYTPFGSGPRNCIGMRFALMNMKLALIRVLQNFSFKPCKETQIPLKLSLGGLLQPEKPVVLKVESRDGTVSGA
Cytochrome P450 1A2 (Homo sapiens), sequence (P05177 whole entry, looked up): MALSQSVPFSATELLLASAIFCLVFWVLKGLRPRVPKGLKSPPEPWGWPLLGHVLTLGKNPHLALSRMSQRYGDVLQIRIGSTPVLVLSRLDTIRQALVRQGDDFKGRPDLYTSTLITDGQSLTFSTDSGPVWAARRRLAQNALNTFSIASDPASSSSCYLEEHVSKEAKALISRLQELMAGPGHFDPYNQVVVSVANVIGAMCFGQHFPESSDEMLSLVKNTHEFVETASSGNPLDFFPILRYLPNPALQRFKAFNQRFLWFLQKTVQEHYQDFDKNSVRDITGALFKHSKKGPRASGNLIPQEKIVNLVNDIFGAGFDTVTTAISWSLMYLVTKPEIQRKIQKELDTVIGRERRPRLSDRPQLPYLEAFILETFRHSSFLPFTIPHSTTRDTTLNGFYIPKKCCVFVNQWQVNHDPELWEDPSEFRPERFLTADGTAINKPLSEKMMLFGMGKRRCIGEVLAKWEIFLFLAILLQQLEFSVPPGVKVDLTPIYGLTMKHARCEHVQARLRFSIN
Voltage-gated inwardly rectifying potassium channel KCNH2 (Homo sapiens), sequence (Q12809 whole entry, looked up): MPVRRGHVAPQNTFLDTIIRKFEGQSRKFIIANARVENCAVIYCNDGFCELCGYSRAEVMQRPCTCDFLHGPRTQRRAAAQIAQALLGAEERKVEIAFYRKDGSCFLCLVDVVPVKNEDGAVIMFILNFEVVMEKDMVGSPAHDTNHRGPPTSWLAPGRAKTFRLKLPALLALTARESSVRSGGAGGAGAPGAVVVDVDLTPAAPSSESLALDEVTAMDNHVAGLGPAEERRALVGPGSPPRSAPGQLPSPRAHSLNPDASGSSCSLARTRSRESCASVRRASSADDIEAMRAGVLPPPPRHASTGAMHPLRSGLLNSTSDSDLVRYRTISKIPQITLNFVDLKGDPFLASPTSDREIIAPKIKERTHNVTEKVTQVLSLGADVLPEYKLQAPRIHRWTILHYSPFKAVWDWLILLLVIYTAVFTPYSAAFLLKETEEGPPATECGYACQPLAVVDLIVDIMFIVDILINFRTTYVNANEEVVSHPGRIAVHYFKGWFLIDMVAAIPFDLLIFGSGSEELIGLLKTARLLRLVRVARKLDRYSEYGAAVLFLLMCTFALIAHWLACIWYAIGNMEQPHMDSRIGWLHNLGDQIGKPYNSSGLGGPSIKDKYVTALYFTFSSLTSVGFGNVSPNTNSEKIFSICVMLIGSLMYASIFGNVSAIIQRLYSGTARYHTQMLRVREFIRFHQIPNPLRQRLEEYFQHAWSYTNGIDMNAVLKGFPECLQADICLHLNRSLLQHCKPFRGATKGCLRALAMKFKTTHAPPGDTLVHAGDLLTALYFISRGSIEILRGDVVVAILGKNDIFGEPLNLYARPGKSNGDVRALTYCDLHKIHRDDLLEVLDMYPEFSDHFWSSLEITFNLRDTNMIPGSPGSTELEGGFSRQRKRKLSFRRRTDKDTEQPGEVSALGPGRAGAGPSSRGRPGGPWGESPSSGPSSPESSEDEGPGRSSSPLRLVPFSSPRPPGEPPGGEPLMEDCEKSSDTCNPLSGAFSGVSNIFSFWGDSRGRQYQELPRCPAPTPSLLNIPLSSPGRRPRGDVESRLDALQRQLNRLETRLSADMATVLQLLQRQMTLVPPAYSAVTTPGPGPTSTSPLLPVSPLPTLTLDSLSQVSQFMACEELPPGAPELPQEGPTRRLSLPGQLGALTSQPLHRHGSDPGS
Cytochrome P450 2C9 (Homo sapiens), sequence (P11712 whole entry, looked up): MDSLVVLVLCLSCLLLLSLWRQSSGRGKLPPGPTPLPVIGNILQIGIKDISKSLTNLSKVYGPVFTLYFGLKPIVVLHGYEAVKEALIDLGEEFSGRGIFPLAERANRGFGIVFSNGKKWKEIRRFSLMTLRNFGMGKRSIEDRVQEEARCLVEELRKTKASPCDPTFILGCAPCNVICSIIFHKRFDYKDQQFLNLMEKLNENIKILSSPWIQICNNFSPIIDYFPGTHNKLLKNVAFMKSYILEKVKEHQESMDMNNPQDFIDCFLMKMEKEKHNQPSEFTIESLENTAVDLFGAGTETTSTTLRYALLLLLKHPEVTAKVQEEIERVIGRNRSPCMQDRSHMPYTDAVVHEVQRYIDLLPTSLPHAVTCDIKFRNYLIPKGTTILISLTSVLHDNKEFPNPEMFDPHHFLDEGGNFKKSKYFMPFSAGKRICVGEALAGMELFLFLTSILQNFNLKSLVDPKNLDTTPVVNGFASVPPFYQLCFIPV
Nuclear receptor subfamily 1 group I member 2 (Homo sapiens), sequence (O75469 whole entry, looked up): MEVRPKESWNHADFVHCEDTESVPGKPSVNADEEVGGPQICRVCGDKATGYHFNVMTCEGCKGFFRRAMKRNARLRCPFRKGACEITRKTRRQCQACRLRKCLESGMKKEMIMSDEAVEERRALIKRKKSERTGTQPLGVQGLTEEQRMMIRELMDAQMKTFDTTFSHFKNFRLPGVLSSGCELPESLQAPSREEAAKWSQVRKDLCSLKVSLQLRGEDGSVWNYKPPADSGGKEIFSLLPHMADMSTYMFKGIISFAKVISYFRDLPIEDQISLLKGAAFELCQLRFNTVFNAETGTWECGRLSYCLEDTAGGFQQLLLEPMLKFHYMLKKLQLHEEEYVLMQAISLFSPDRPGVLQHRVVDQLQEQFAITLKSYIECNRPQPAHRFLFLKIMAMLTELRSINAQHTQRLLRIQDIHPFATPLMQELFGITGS
Cytochrome P450 2C19 (Homo sapiens), sequence (P33261 whole entry, looked up): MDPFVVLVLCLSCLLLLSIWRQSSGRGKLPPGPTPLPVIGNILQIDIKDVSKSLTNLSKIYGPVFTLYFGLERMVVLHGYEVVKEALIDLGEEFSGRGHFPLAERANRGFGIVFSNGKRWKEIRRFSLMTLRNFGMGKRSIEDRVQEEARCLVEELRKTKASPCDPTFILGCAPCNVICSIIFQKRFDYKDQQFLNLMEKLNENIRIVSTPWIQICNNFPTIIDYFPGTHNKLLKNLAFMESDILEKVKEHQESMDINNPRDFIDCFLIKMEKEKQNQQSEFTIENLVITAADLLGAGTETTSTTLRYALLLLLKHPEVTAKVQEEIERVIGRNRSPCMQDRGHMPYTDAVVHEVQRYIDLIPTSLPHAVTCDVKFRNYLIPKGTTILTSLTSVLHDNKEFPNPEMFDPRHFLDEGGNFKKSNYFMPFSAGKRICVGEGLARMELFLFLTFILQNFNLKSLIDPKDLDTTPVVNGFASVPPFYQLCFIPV

`CN(C)CCC#N`: the result in [1] and in test [3] was inactive. In addition, the Potency result in test [2], in test [4], in test [5], in test [6], in [7] and in [8] was “inactive” each time. For the same compound, the Potency result in test [9], in [10], in test [11], in test [12], in test [13] and in [14] was “inactive” throughout. Further, the Potency result in test [15] and in test [16] was “inactive” throughout.
For `Nc1ccc([As](=O)(O)O)cc1`, the compound was classed as inactive in test [1] and in test [3]. The Potency entry in [2], in test [4], in [5], in test [6], in test [18] and in test [19] was “inactive” throughout. The Potency entry in test [8], in test [9], in [10], in test [11], in [12] and in test [13] was “inactive” in each case. In addition, the Potency result in test [14] and in [15] was “inactive” in each case. Besides, the max activation in test [17] is -1.25% (inactive). For the same compound, in test [16], the Potency was 34.6 µM (active) and inactive.
In the case of `O=C(O)c1cc(Oc2ccc(C(F)(F)F)cc2Cl)ccc1[N+](=O)[O-]`, the call in test [1] and in test [3] was inactive. The Potency result in test [2], in test [4], in test [5], in [7], in [8] and in test [9] was “inactive” in each case. Further, the Potency entry in test [10], in test [11], in test [14], in test [15] and in test [16] was “inactive” in each case. In addition, the Potency entry in test [6] was “inactive and 61.4 µM (active)”; in [12] it was “inactive and 71 µM (active)”; in [13] it was 21.9 µM (active) and 35.6 µM (active) and 31.9 µM (active).
In the case of `O=P1(NCCCl)OCCCN1CCCl` (stereo not given), the call in test [1], in [3] and in test [20] was inactive. In addition, the Potency result in test [2], in test [4], in [5] and in test [15] was “inactive” in each case.
As to `FC(F)(F)c1ccc(Cl)cc1`, the compound was called inactive in test [1] and in [3]. Further, the Potency result in test [2], in test [4], in test [5], in [6], in [7] and in test [8] was “inactive” each time. For the same compound, the Potency entry in test [9], in test [10], in test [11], in [12], in test [13] and in [15] was “inactive” each time. For the same compound, the Potency entry in test [16] is “inactive”.
With `Oc1ccc(Cl)cc1`, the result in test [1], in [3] and in [20] was inactive. In addition, the Potency result in test [2], in test [4], in test [5] and in test [15] was “inactive” in each case. The max activation in test [17] is 1.52% (inactive).
Consider `O=[N+]([O-])c1ccc(Cl)c(Cl)c1`, for which the result in test [1] and in test [3] was inactive. In addition, the Potency result in test [2], in test [4], in test [5], in test [6], in [7] and in [8] was “inactive” in each case. Moreover, the Potency entry in test [9], in [10], in test [11], in test [15] and in test [16] was “inactive” in each case. Moreover, the Potency in test [12] is 71.1 µM (active) and inactive; in test [14], “inactive and 22.4 µM (active)”.
